# ± gives the standard deviation of the averaged measurements. In all, about 25,000 sequences were measured (“ln(normalized median fluorescence intensity)”: median about 7.9, highest 2% from about 11 on). For the sample, the highest values were picked, then their nearest neighbours and some sequences at random.
# Test system: PfAP2-I AP2 domain 3 (GST-tagged)
# Experiment: gcPBM binding intensity (ln(normalized median fluorescence intensity)); higher = stronger DNA binding
# Outline: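 Alexa488 anti-GST antibody, scanned at 488 nm, detected GST-tagged P. falciparum DNA-binding domains that had been expressed in E. coli and incubated for 1 h on an Agilent 4 × 180k array. The array carried primer-extended double-stranded 36-bp intergenic genomic probes and negative controls. Binding intensity is the highest Masliner-normalised natural-log median intensity across replicate spots of either orientation of each probe.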
row,Sequence,gcPBM binding intensity (ln)
1,TTTTCTATTTAATTGGTGCACTGATATATACACATA [GTGCAC_site9533],11.3 ± 0.54
2,TATATATATTTATGCACACAAAATATATTATATAAT [CACACA_site5955],9.86 ± 0.38
3,AGATAAGATATATACACACACATAAATACGTACAAA [CACACA_site6639],8.35 ± 0.16
4,TGGAAACAATGACACACACACAAAAAAAAAAAAAAA [CACACA_site7494],7.97 ± 0.56
5,AATATTTATATTTACACACACATAATACCTATATGT [CACACA_site6167],7.83 ± 0.42
6,TGTTTTATTTTATTAGTGCATTTTTATTTATAATAG [GTGCAC_site9453],9.77 ± 0.2
7,AAAATTTAATATAATGCACACATAAAACAAAAACAA [CACACA_site8071],10.9 ± 0.64
8,CCTATCCAGACATATACACACATATCTATTTATATA [CACACA_site5001],8.01 ± 0.57
9,ACTTTTATTCGCTTACGTACATATATTATATATTAT [XGTACX_site4459],8.75 ± 0.55
10,TTATAAAAGACAAAAGTGCATATATACATATGTATA,9.49 ± 0.21
11,CATATAAGACAAAAGGTGCAATTTTAATGCTTTTAT [GTGCAC_site9432],9.99 ± 0.071
12,TTATAATACCTACAAAGTACAAACTTAAATATGAAC [XGTACX_site5684],7.68 ± 0.39
13,CTATTTCAATTTAGTGCACACATTTTAATTTATAAG [CACACA_site2040],11.4 ± 0.49
14,AGAAAGGATATAAGCGTAGCTATATCATAAAAAATG [GTGCAC_negctrl_site332],7.58 ± 0.74
15,AGAAAAAAAAAAAAAAAAAAAAAATTGAATATATAT [TGCATGCA_negctrl_site55],7.67 ± 0.81
16,ACATATATATATATATATATATATATATTACATTTA [CACACA_negctrl_site627],8.54 ± 0.28
17,TCGAACATTAACATAACACACATATATATATATATA [CACACA_site2900],9.27 ± 0.29
18,ACAAATCTAAGATAGTGTACATTTATATATATATAT [XGTACX_site8740],9.4 ± 0.24
19,TTTTAAGGTGTGAAGGTGCAAAAAGGTAAATAGGAA,11.2 ± 0.56
20,AAATTTATGTGTGCCTGTACATATCAAAGATTTAAG [XGTACX_site8547],7.93 ± 0.34
21,AAAAAAAATTATATTTGTACGCATTAAAAAATCTAA [XGTACX_site1616],7.64 ± 0.26
22,TGTGTATTTATAAATACACACCAAATGTTAATATAT [CACACA_site6904],8.03 ± 0.47
23,TTATTTTCTTTCTATGCACACGCACGTATTTGCCCA [CACACA_site9104],9.39 ± 0.16

row,Sequence,gcPBM binding intensity (ln)
1,TTCATTAAATAGAACAAAATAATAATATAACAACAA [GTGCAC_negctrl_site116],7.74 ± 0.53
2,CATCATAGAGTGGAGTGTACAAATATGTCAACATAT [XGTACX_site2264],7.99 ± 0.55
3,AATATATATTTATATTGTACATATATATATATTTCT [XGTACX_site2603],7.55 ± 0.34
4,CTTATATATACGTGCACACATATATATAAGATATAT [CACACA_site1752],11.03 ± 0.11
5,TTAAAGCACCCATGCACACACACAAGGGAAAAGAAA [CACACA_site4289],10.9 ± 0.92
6,AAAAAAAAAAAAAACATACACACATTGAACTTTTAT [CACACA_site3251],8.18 ± 0.54
7,AAGGAATATGTATATACACACAGGTACATATATATA [CACACA_site441],8.16 ± 0.71
8,GCAAGGTCCACACTGGTGCATTAAAAATAAAATATA [GTGCAC_site9956],11.6 ± 0.41
9,CCATGATTATTAGATTGTACATAACATACAAATTGA [XGTACX_site314],7.68 ± 0.45
10,TATTCCTATATAAAGACACACATATGTAACTACGAT [CACACA_site4139],7.68 ± 0.59
11,GTAATATCAATATAAAGTACACACTATAGTATGTAT [XGTACX_site4714],7.66 ± 0.49
12,TATATATAATATTATACACACATATCTGCATAATAT [CACACA_site4202],8.13 ± 0.49
13,TTAAAAGTTATGGATACACACATATAAATATAGATT [CACACA_site7175],7.57 ± 0.42
14,CATAATATTAAATCAGTGCAAATATACAGAATAAAT [GTGCAC_site9786],10.1 ± 0.17
15,ATTTTTTTATTTTGTGCACACACATAAAAATATATA [CACACA_site762],11.1 ± 0.27
16,ATATATATTTTTAATTGTACAGAATTAAAAATATTG [XGTACX_site1967],7.64 ± 0.45
17,TTTCAAAAAAATAGCTATATTTATATTAATGCACGA [TGCATGCA_negctrl_site63],11.9 ± 0.45
18,TATCTTCAAGTATGTACACACTATATATAATAAAAT [CACACA_site5368],8.11 ± 0.13
19,GATATAGATATTAATTGTACATATTATTTATTGTTA [XGTACX_site846],7.62 ± 0.36
20,ATATATATATATGTAGTGCATTTTATATATAATATT,9.875 ± 0.035
21,AATATACATAACAAGGTGCAAAAAATATTGTTCATA [GTGCAC_site9499],10.4 ± 0.26
22,TATATTATTTATTTTTGTACATATTATGAATGAATA [XGTACX_site3971],7.73 ± 0.33
23,ATAATTATATGGCTAGCACACAATAAATAATTATAT [CACACA_site3815],7.92 ± 0.42

row,Sequence,gcPBM binding intensity (ln)
1,AATTAGCTATTTAAAAATATATAAAATTTATATATA [CACACA_negctrl_site390],7.47 ± 0.2
2,ATATATATATTTATAGTGCATTTATATTAAAATATC [GTGCAC_site9818],10.54 ± 0.021
3,ATATATACATATAAATGTACATAATTATTATGCACA [XGTACX_site1261],11.3 ± 0.82
4,TATAATGTATGTAGTGCACACCTCTATAATATATTA [CACACA_site8560],10.9 ± 0.64
5,ATAAATTCATATATGAGTACTAAAAATATCTTTTTC [XGTACX_site5541],7.61 ± 0.45
6,TTTATATTTATGTAGGTGCATTTGTTTACAACATAT [GTGCAC_site9511],10.8 ± 0.71
7,TTTTCTTTTTCCAAAAGTACGTAATTTAAACATTTT [XGTACX_site2066],7.83 ± 0.43
8,TTTTGTTTCTATATAAGATGGAAATATAAACTTGTA [CACACA_negctrl_site82],7.64 ± 0.47
9,TACAAATTTATATAAAGTACAAAAAATAATAAAAAT [XGTACX_site7355],8.1 ± 0.52
10,TATTACAAATATGGCACACATATATATATATATATT [CACACA_site3268],8.69 ± 0.2
11,ATTATGCACCAACACACACACACACCCCTAAAAAAT [CACACA_site2568],11.4 ± 0.79
12,TTTATATTATTATATCTTATTAATTATTTATCATTT [TGCATGCA_negctrl_site73],7.28 ± 0.58
13,ATTTTTTTTTAATGCAATATATTTTGAAAATTTTAT [CACACA_negctrl_site753],8.62 ± 0.27
14,AAAATTTAATATAATGCACACATAAAAAAAAATTCA [CACACA_site8640],10.9 ± 0.92
15,ATTTATATATATGTATGTACGTATGTGTGTATATGT [XGTACX_site7587],8.55 ± 0.27
16,TTTGAAATATATTTAGTGCATATATATTGATTATAA [GTGCAC_site9604],10.4 ± 0.34
17,TATTTTATAATAGGCACACATATAAAAATATATATA [CACACA_site4127],7.96 ± 0.52
18,ATATAATATTTTAGAGTGCACCGATAACAATAAATA [GTGCAC_site9754],10.4 ± 0.17
19,AAAGAAAATAACAAAATTTTGAAAACATCACATTCG [CACACA_negctrl_site89],7.63 ± 0.69
20,TTATAATTTTAATGTGCACACAATTAAAATATTATA [CACACA_site5172],10.79 ± 0.085
21,AAGGATATAACATACACACACACACGGATATAAATA [CACACA_site7867],7.91 ± 0.6
22,TGAATATTCATATGCACACAAATTAATATACATAAT [CACACA_site442],8.675 ± 0.021
23,AGCAAAACAAAAAAATTAAAATTAACATATAATCAT [GTGCAC_negctrl_site393],7.38 ± 0.62

row,Sequence,gcPBM binding intensity (ln)
1,TTTTCATTCTTTTCCTTTGATTTACAATAGTATATT [GTGCAC_negctrl_site687],7.72 ± 0.79
2,AATAATAAAAAAAGTGCACACACATAATATATATAT [CACACA_site9100],9.95 ± 0.014
3,AAAATCAAGTAGTATAAAGTAAGTATCATAAAAATA [CACACA_negctrl_site1554],7.63 ± 0.59
4,GAACAAAATTTTATATGTACATAATATTTATATATA [XGTACX_site3667],8 ± 0.2
5,AGAAAAATAAACAAATGTACAAATTATTACTATATA [XGTACX_site1087],7.63 ± 0.34
6,TGTGAAAATTATGGGGCATGCAATACTTTAAAAATA [TGCATGCA_site653],7.98 ± 0.72
7,TGAAGGATATATTCCGTGCACATATAAATATATACA,11.035 ± 0.007
8,ATATATATATCAACAACACACGATTAACTAAAAAAA [CACACA_site302],8.8 ± 0.19
9,TATAAATACTAAAAAAGTACAAAATTTCATAAAAAA [XGTACX_site2709],7.82 ± 0.59
10,AATACTTTTTATTTAGTGCATAAGAAAATATAAATC [GTGCAC_site9875],10.9 ± 0.44
11,TTTTCAATTAATAATACACACATGTATTTATTATTA [CACACA_site5774],7.83 ± 0.34
12,TATATGAAGTACACAATACACACTAATTATATATAA [CACACA_site2608],8.155 ± 0.035
13,TAAATTATAACGTGCACACATATTTAAAATGAAATG [CACACA_site2820],11.3 ± 0.23
14,ATTAATTTTATATATGCACACAAAATATGTTCATAT [CACACA_site9350],9.13 ± 0.099
15,TATTTTTCCATAAAAATTTATATAGAAACAAATAAT [GTGCAC_negctrl_site103],7.75 ± 0.46
16,TTTATTTGTAACGGTTGTACTTGTATATCATTATGA [XGTACX_site4281],7.72 ± 0.4
17,AAATAAGAAAAAGCGCGTACACATAACATTTTTATA [XGTACX_site8807],7.82 ± 0.54
18,TAAATTAAAAAACATAAACTATTGGAAACGCATTGA [CACACA_negctrl_site935],7.57 ± 0.64
19,GGTATATTAAAATAGGTGCATAAAACTAAGAGAAAA [GTGCAC_site9781],11.3 ± 0.54
20,TATATTTAGAGAGAGACACACAAAGGGACTTACACA [CACACA_site2545],7.82 ± 0.71

# Source: the supplement of paper PMC11417369
